According to PubChem BioAssay (EPA / NIEHS):
Activity calls are given as the source filed them. The calls were made as follows: active = hit-call score of the fitted dose curve at least 0.9, where 1 is the maximum; inactive = score below 0.9.

assay: ATG_SREBP_CIS: Attagene CIS-FACTORIAL HepG2 Assay for human Sterol Regulatory Element Binding (SREBP) (AID 2282962); conditions: HepG2 Attagene cis-factorial SREBP reporter, mRNA; actives raise or lower the signal
Description: ATG_CIS is a cell-based, multiplexed-readout assay that uses HepG2, a human liver cell line, with measurements taken at 24 hours after chemical dosing in a 24-well plate.ATG_SREBP_CIS is one of 52 assay component(s) measured or calculated from the ATG_CIS assay. It is designed to make measurements of mRNA induction, a form of inducible reporter, as detected with fluorescence intensity signals by Reverse transcription polymerase chain reaction (RT-PCR) and Capillary electrophoresis technology.Data from the assay component ATG_SREBP_CIS was analyzed into 1 assay endpoint. This assay endpoint, ATG_SREBP_CIS, was analyzed with bidirectional fitting relative to DMSO as the negative control and baseline of activity. Using a type of inducible reporter, measures of mRNA for gain or loss-of-signal activity can be used to understand the reporter gene at the transcription factor-level as they relate to the gene SREBF1. Furthermore, this assay endpoint can be referred to as a primary readout, because this assay has produced multiple assay endpoints where this one serves a reporter gene function. To generalize the intended target to other relatable targets, this assay endpoint is annotated to the dna binding intended target family, where the subfamily is basic helix-loop-helix leucine zipper.
Human liver HepG2 cells are transiently transfected with multiple reporter transcription units (MRTUs) in 6-well plates using FuGene 6 reagent (Roche; 3 ml FuGene/1 mg DNA). The MRTU constructs are regulated by a cis-regulating element (promoter). […] A major difference between the CIS and TRANS system is that in CIS activities of endogenous TFs are measured, whereas the TRANS assay evaluates changes in activities of exogenous, chimeric NR-Gal4 proteins. […] At the end of 24 hour incubation, total RNA was isolated using TriZol reagent (Invitrogen). The isolated RNA is then reverse-transcribed using oligo(dT) primer and Mo-MLV reverse transcriptase (Invitrogen) with DNAse I (Ambion) treatment for 30 min. The one-tenth of the produced cDNA was amplified by PCR using Taq DNA polymerase (Invitrogen) and two reporter sequence-specific primers. The PCR products were fluorescently labeled by primer extension with 6-arboxyfluorescein (6-FAM) 5'-labeled reporter sequence-specific primer (2 min at 95 C, 20 s at 68 C and 10 min at 72 C) and these products were digested with 5U of HpaI (New England Biolabs) for 2h at 37 C. The fragments were purified using Qiaquick PCR columns (Qiagen), analyzed on an ABI 3130xL genetic analyzer (Applied Biosystems) with peak positions identified by using a set of X-rhodamine (ROX)-labeled MapMarker1000 molecular weight standards (BioVentures). The raw capillary electrophoresis data was processed using Attagraph software (Attagene).

Compound | outcome | AC50
C=CCc1ccc(OC(=O)Cc2ccccc2)c(OC)c1 | inactive | 
CC=Cc1ccc2c(c1)OCO2 | inactive | 
CC[N+](=O)[O-] | inactive | 
C[C@]12CC[C@H](O)C[C@H]1CC[C@@H]1[C@@H]2C[C@@H](O)[C@]2(C)[C@@H](C3=CC(=O)OC3)CC[C@]12O |  | 1.74 µM (active)
[Cl][Sb]([Cl])[Cl] | inactive | 
C[N+](C)(C)CC(=O)[O-] | inactive | 
CN(N=O)c1ccccc1 | inactive | 
COC(=O)COc1ccc(Cl)cc1Cl | inactive | 
CN1C[C@H](C(=O)N[C@]2(C)O[C@@]3(O)[C@@H]4CCCN4C(=O)[C@H](Cc4ccccc4)N3C2=O)C=C2c3cccc4[nH]cc(c34)C[C@H]21 |  | 16.4 µM (active)
O=C(O)CCCc1ccc(N(CCCl)CCCl)cc1 | inactive | 
O=[N+]([O-])c1ccc(Cl)cc1 | inactive | 
CC1OC(C)OC(C)O1 (stereo not given) | inactive | 
c1ccc(Nc2ccc3ccccc3c2)cc1 | inactive | 
C=C(Cl)CCl | inactive | 
Cc1ccc(C)c2ccccc12 | inactive | 
CN(C)CCC#N | inactive | 
O=[N+]([O-])c1cc(C(F)(F)F)c(Cl)c([N+](=O)[O-])c1Cl | inactive | 
CCCCCc1cc(O)cc(O)c1 | inactive | 
c1cc(OCC2CO2)ccc1Cc1ccc(OCC2CO2)cc1 (stereo not given) |  | 33.4 µM (active)
N#Cc1cc(I)c(O)c(I)c1 | inactive | 

Compound | outcome | AC50
CC1CCC(=O)O1 (stereo not given) | inactive | 
N#CC(c1ccccc1)c1ccccc1 | inactive | 
BrCBr | inactive | 
COc1cc(OC)nc(Oc2cccc(Oc3nc(OC)cc(OC)n3)c2C(=O)O)n1 | inactive | 
O=CNC(N1CCN(C(NC=O)C(Cl)(Cl)Cl)CC1)C(Cl)(Cl)Cl (stereo not given) | inactive | 
[N-]=[N+]=CC(=O)OC[C@H](N)C(=O)O | inactive | 
C=CC(=O)OC | inactive | 
O=c1c2ccccc2c(=O)c2c1cc(Cl)c1[nH]c3c([nH]c12)c(Cl)cc1c(=O)c2ccccc2c(=O)c13 | inactive | 
C=CCN(CC=C)C(=O)C(Cl)Cl | inactive | 
CC(C)(c1cc(Cl)c(O)c(Cl)c1)c1cc(Cl)c(O)c(Cl)c1 | inactive | 
CCC(C)(C)O | inactive | 
CCN(CC)C(=S)S | inactive | 
CCOC(=O)N(C)N=O | inactive | 
CC(C)(C)C(O)C(Oc1ccc(-c2ccccc2)cc1)n1cncn1 (stereo not given) |  | 12.7 µM (active)
O=P1(NCCCl)OCCCN1CCCl (stereo not given) | inactive | 
COc1ncc(F)c2nc(S(=O)(=O)Nc3c(F)cccc3F)nn12 | inactive | 
C=CCO | inactive | 
CCOC(=O)C1OC1(C)c1ccccc1 (stereo not given) | inactive | 
O=[N+]([O-])c1cc([N+](=O)[O-])c2ccccc2c1 | inactive | 
CCc1cccc(C)c1N(C(=O)CCl)[C@@H](C)COC | inactive | 
